Measurements from PubChem BioAssay.
Values without a mark were called inactive. The rule behind the calls is not given here.

Test: blockers of DNA damage checkpoint Chk1 activation – imaging, HeLa, hydroxyurea, phospho-Chk1 nuclear intensity, primary screen (AID 1187); note: test concentration not given here
Conditions: hydroxyurea-induced phospho-Chk1 immunofluorescence imaging, higher = more signal
`CC(C)N1CC=CC23O[C@@H]4/C=C\CCCOC(=O)C4[C@H]2C(=O)N(CCCCCO)[C@@H]3C1=O` (some centres undefined) showed a z-score of -0.128. Work on `[N-]=[N+]=NCc1ccccc1C[C@@]1(C(=O)O)N=C(c2ccc(OCCCO)cc2)O[C@@H]1c1ccccc1N=[N+]=[N-]` yielded a z-score of -0.884. Molecule `CC(c1ccccc1)C(O)C1C=CC2C(=O)N(C)C(=O)C2N1N(c1ccccc1)c1ccccc1` (centres undefined) has a z-score of -0.173. For `COc1ccc(CCN2C(=O)[C@@]3(c4ccc([N+](=O)[O-])cc4)CC(=O)N(CC45CC6CC(CC(C6)C4)C5)[C@@H]3c3ccc(CO)cc32)cc1`, the z-score was 0.522. With `O=C1C[C@@](C(=O)NCCN2CCOCC2)(c2ccc([N+](=O)[O-])cc2)[C@@H](c2ccc(CO)cc2)N1C1CCCCC1` the z-score was 0.434. `CCOC(=O)C[C@H]1[C@H](OC(=O)Cc2ccc3c(c2)OCO3)[C@@H](NC(=O)CC(C)C)c2cc(OCCCO)ccc2N1C(=O)c1ccccc1` gave a z-score of -0.321. For `Cc1ccc(S[C@]2(C(=O)O)CC(=O)N(Cc3ccccc3)[C@@H]2c2ccc(CO)cc2)cc1`, the z-score was -1.23. `Cc1ccc(S[C@]2(C(=O)NC(C)C)CC(=O)N(Cc3cc(C(F)(F)F)cc(C(F)(F)F)c3)[C@@H]2c2ccc(CO)cc2I)cc1` gave a z-score of 0.52. `C=C(CCCC)/C(=C/C[C@@H](OC(=O)c1ccncc1)c1ccc(CO)o1)c1cnc2ccccc2c1` showed a z-score of -0.125. For `CN(C)c1ccc(C(O)C2C=CC3C(=O)NC(=O)C3N2Nc2ccc(Cl)cc2Cl)cc1` (centres undefined), the z-score was 0.0147. With `CC(C)(C)OC(=O)CC[C@]1(C(=O)NCCN2CCOCC2)N=C(c2ccc(OCCCO)cc2)O[C@H]1c1ccccc1CN=[N+]=[N-]` the z-score was -0.6. In the case of `COc1cc2c(cc1OC)CN(C(=O)[C@H]1[C@@H]3C(=O)O[C@@H](c4ccccc4)[C@@H](c4ccccc4)N3[C@@H](c3ccc(O)cc3)[C@]13C(=O)Nc1ccc(C#CC4(O)CCCCCC4)cc13)CC2`, the z-score is reported as 0.0808. In the case of `Cc1ccc(N2C(=O)c3ccccc3[C@](C)(C(=O)NCC(C)C)[C@@H]2c2ccc(CO)cc2)nc1`, the z-score is reported as 0.123. With `CCOC(=O)C[C@H]1[C@H](OC(=O)c2ccccc2-c2ccccc2)[C@@H](NC(=O)c2ccc(-c3ccccc3)cc2)c2cc(OCCCO)ccc2N1C(=O)Cc1ccc(OC)cc1` the z-score was 0.241. `C=CCN1C(=O)[C@@]2(O[C@@H](CCn3cc([C@H](O)c4ccccc4)nn3)[C@H]([Si](C)(C)c3ccc(OC)cc3)[C@H]2C)c2cc(N3CCOC3=O)ccc21` gave a z-score of -1.43. In the case of `C=CCOC(=O)[C@@H]1[C@H]2C(=O)O[C@H](c3ccccc3)[C@H](c3ccccc3)N2[C@H](c2ccc(OCCOC(=O)[C@H]3C[C@H]4C(=O)N5CCC[C@H]5C(=O)N4[C@H]3c3ccc(O)cc3)cc2)[C@@]12C(=O)Nc1ccccc12`, the z-score is reported as 0.895. In the case of `O=C1NC(=O)C2C1C=CC(C(O)C=Cc1ccc([N+](=O)[O-])cc1)N2Nc1ccccn1` (centres undefined), the z-score is reported as -0.987. For `COc1cc(Cc2cc3c(c(CCc4ccccc4)n2)[Si](C(C)C)(C(C)C)OC3)cc(OC)c1OC`, the z-score was -0.0848. `CCCCCCc1nc(-c2cc(C)c(OC)c(C)c2)cc2c1[Si](C(C)C)(C(C)C)O[C@H]2c1ccccc1` gave a z-score of -0.242. In the case of `COC(=O)[C@@]1(Cc2ccccc2CN=[N+]=[N-])N=C(c2ccc(OCCCO)cc2)O[C@H]1c1ccccc1N=[N+]=[N-]`, the z-score is reported as 0.0586. `C#CCNC(/C=C/c1ccccc1)CO` (centres undefined) gave a z-score of 0.237. For `C[N+](C)(C)CCCCNC(=O)[C@H]1C[C@H]2C(=O)NCC(=O)N2[C@H]1c1cccc(OCCO)c1`, the z-score was -0.0729. `O=C1O[C@@H](c2ccccc2)[C@@H](c2ccccc2)N2[C@@H](c3ccc(OCCO)cc3)[C@]3(C(=O)Nc4ccc(C#CCCO)cc43)[C@@H](C(=O)N3CCN(c4ncccn4)CC3)[C@H]12` showed a z-score of 0.92. Molecule `C=C(C)[C@@H]1CC=C(C(O)C2C=CC3C(=O)NC(=O)C3N2Nc2ccccn2)CC1` (some centres undefined) has a z-score of -0.126.
